Measurements as given in PubChem BioAssay (NCATS).
Records with an inconclusive call do not appear. Activity calls are given as the source filed them. Unless noted, calls follow the shape of the dose curve; as a rule, active = well fitted curve in the direction sought with a large enough effect; inconclusive = small, poorly fitted or top-dose-only effect, or another doubt; inactive = no such curve, though single readings can be large; an effect the other way counts as inactive or inconclusive.

Legend:
[1] = AP1 Signaling Pathway (AID 357; active = well fitted curve in either direction with a large enough effect, not every such curve was filed as active; also: % is scaled to controls: 0 for no effect and ±100 for the full control effect); conditions: ME-180 AP-1-bla reporter, EGF-induced, beta-lactamase ratio, 5 h; at 38 µM (top of the series)
Procedure, shortened: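 ME-180 cells with beta-lactamase reporter under AP-1 response element, stimulated with EC50 EGF; compounds tested in titration series, 5 h at 37 °C. CCF4 substrate added 2.5 h at room temperature; 460/530 nm emission ratio gave %activity and AC50.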

[2] = biological target: Cytochrome P450 1A2 (Homo sapiens) (UniProt P05177); assay: p450-cyp1a2 (AID 410; calls by dose curve; also: potency is read from the fitted curve at half-maximal effect)
Procedure, shortened: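 Luminescent readout of luciferin formed from Luciferin-ME by human CYP1A2; data normalized against complete inhibition by 57 uM furafylline. Enzyme 20nM, substrate 100uM at Km, 100mM KPO4 buffer, 60 min reaction at room temperature.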

[3] = NFAT Signaling Pathway (AID 444; active = well fitted curve in either direction with a large enough effect, not every such curve was filed as active;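 also: carbachol stimulus at about its EC50 of 1 µM final; % is scaled to controls: 0 for no effect and ±100 for the full control effect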); conditions: Jurkat NFAT-bla M1, carbachol, beta-lactamase ratio, 5 h; at 38 µM (top of the series)
Procedure, shortened: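 Read-out: CCF4 FRET ratio (460 nm/530 nm) after 1 h RT dye loading, used for %activity and AC50 from titration series. Cells: Jurkat NFAT-β-lactamase/M1 line, treated with compound plus 1 uM carbachol for 5 h, 37 °C.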

[4] = Stat Signaling Pathway (AID 446; active = well fitted curve in either direction with a large enough effect, not every such curve was filed as active;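 also: ME-180 cervical cancer cells given 40 pM IL-6 alongside compound; SIE-controlled beta-lactamase reporter measured as 460/530 nm FRET emission ratio; % is scaled to controls: 0 for no effect and ±100 for the full control effect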); conditions: ME-180 SIE beta-lactamase reporter, IL-6 stimulated, 5 h; at 38 µM (top of the series)
Procedure, shortened: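 ME-180 SIE-bla cells; overnight plating; cpd + IL-6 40 pM, 5 h, 37 C; LiveBLAzer 2.5 h RT; 460/530 nm emission ratio. Normalized to 300 pM IL-6 and 125 nM JAK inhibitor controls.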

[5] = biological target: Glucocorticoid receptor (Homo sapiens) (UniProt P04150); assay: GR-GFP Redistribution (AID 450;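 active = compounds whose dose series gives a full or clear partial fitted curve of increased nuclear translocation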; also: potency is read from the fitted curve at half-maximal effect); conditions: U2OS GR-GFP nuclear translocation, laser cytometry, 2 h
[6] = biological target: Glucocorticoid receptor (Homo sapiens) (UniProt P04150); assay: GR-EFC Redistribution (AID 451; calls by dose curve; also: potency is read from the fitted curve at half-maximal effect); conditions: CHO-K1 GR-EFC translocation, beta-gal luminescence, 2 h
Procedure, shortened: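 Translocation of GR-ED fusion to nuclear EA restores b-gal, read by luminescence after 1 h room-temperature detection. Engineered CHO-K1 biosensor cells, 1,000/well, exposed 2 h at 37 C to titrations up to 46 uM final.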

[7] = biological target: Mitogen-activated protein kinase 10 (Mus musculus) (UniProt Q61831); assay: JNK3 AlphaScreen Assay (AID 530; active = well fitted curve in either direction with a large enough effect, not every such curve was filed as active;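 also: kinase came from lysate of stimulated human HepG2 cells; signal reports phosphorylation of biotinylated GST-cJun 1-79 at Ser73 with 10 µM ATP; % is scaled to controls: 0 for no effect and ±100 for the full control effect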)
Procedure, shortened: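 Compound titrations were preincubated 15 minutes at room temperature with substrate, antibody and pre-activated JNK3-containing HepG2 lysate. Reactions were started with 10 uM ATP and stopped with EDTA-containing bead buffer for AlphaScreen detection.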

[8] = biological target: Guanine nucleotide-binding protein G(i) subunit alpha-1 (Homo sapiens) (UniProt P63096); assay: qHTS Assay for Inhibitors of RGS12 GoLoco Motif Activity (Green Fluorophore) (AID 879);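 also: 0% = labeled peptide with Gαi1 and full inhibition = labeled peptide alone without protein; negative values mean loss of peptide binding seen as reduced polarization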
Procedure, shortened: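 Fluorescence polarization assay: 50 nM Gαi1 with 10 nM FITC-labeled RGS12 GoLoco peptide in 10 mM Tris pH 7.5, 150 mM NaCl, 0.1 mM GDP, 0.05% NP40, 10 min at room temperature with compound.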

[9] = biological target: Cytochrome P450 3A4 (Homo sapiens) (UniProt P08684); assay: qHTS Assay for Activators of Cytochrome P450 3A4 (AID 885); also: nearly all actives have a fitted effect of over 65% in size
Procedure, shortened: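 20nM CYP3A4 + 25uM Luciferin-PPXE (=KM), 200mM KPO4; cpd 10 min RT; NADPH regen, 60 min RT; stop w/ detection buffer, 20 min; luminescence. Normalized to 57 uM ketoconazole.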

[10] = qHTS Assay for Identification of Small Molecule Antagonists for Thrombopoietin (TPO) Signaling Pathway (AID 918); conditions: TPO-dependent cell signaling reporter, antagonist mode; also: potency is read from the fitted curve at half-maximal effect; nearly all actives have a fitted effect of over 60% in size
Procedure, shortened: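 Ba/F3 (murine, hTPO-R, GPIIb-luc reporter); overnight IL-3 withdrawal; cpd + TPO 26 pM final (EC50); 24 h 37 C/5% CO2; Steadylite luminescence after 10 min RT.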

[11] = biological target: Muscarinic acetylcholine receptor M1 (Rattus norvegicus) (UniProt P08482); assay: qHTS Assay for Antagonists of Acetylcholine Muscarinic M1 Receptor: Kinetic Measurement of Intracellular Calcium Response (AID 943);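 also: Fluo-4 calcium signal as peak divided by basal fluorescence over 4 min; nearly all actives have a fitted effect of over 75% in size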
Procedure, shortened: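 Rat M1-CHO cells, 2000/well, overnight → Fluo-4 no-wash dye with probenecid, 1 h 37C → compound 10 min, room temp → basal read 6 s → carbachol EC80 (100 nM) → 4 min kinetic read; peak/basal.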

[12] = biological target: Pyruvate kinase (Leishmania mexicana) (UniProt Q27686); assay: qHTS Validation Assay for Activators of Leishmania Mexicana Pyruvate Kinase (AID 959)
Procedure, shortened: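 Read-out: luminescence from PKLight stop/detection reagent, data normalized to DMSO. Reaction: 0.2 nM E451W LmPYK, 0.5 mM PEP, 0.1 mM ADP, pH 7.2, 1 h room temperature.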

[13] = biological target: Alpha-galactosidase A (Homo sapiens) (UniProt P06280); assay: Counterscreen for Glucocerebrosidase Inhibitors: qHTS Assay for Human alpha-Galactosidase at pH 4.5 (AID 992); also: 0% is about no effect
Procedure, shortened: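 Enzyme at 2 nM final was combined with compound (0.7 nM to 77 uM) and 80 uM 4-methylumbelliferyl alpha-D-galactopyranoside in 50 mM citric acid, 0.005% Tween-20, pH 4.5. After 20 min at room temperature, fluorescence was read (Ex 365/Em 440 nm); AC50 came from Hill fits.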

[14] = biological target: alpha-glucosidase (Oryza sativa, rice) (UniProt Q653V4); assay: Counterscreen for Glucocerebrosidase Inhibitors: qHTS Assay for Rice alpha-Glucosidase at pH 5.0 (AID 997);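 also: 0% = full activity with enzyme and -100% = basal without enzyme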
Procedure, shortened: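 Rice alpha-glucosidase (4 nM final) with 400 uM 4-methylumbelliferyl-alpha-D-glucopyranoside in citrate buffer pH 5.0, 20 min at room temperature, stopped at pH 10; fluorescence 365/440 nm, compounds 0.7 nM–77 uM, AC50 from Hill fits.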

[15] = qHTS Assay for Lipid Storage Modulators (AID 1519; calls by dose curve); conditions: Drosophila S3 cells, BODIPY lipid droplet/cell ratio, laser cytometry, cells loaded with oleic acid
Procedure, shortened: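 Cells seeded at 5,000 per well were treated with compounds over a concentration series and loaded with oleic acid (400 uM, as added). Lipid droplet fluorescence (488 nm excitation, 500-530 nm channel) was read by laser-scanning cytometry and normalized to 20 uM Triacsin C.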

[16] = biological target: DNA repair nuclease/redox regulator APEX1 (Homo sapiens) (UniProt P27695); assay: qHTS Validation Assay for Inhibitors of the Human Apurinic/apyrimidinic Endonuclease 1 (APE1) (AID 1705)
Procedure, shortened: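 Substrate: 50 nM final fluorophore/quencher THF-abasic duplex. Enzyme preincubated with compounds 15 min, RT. Progress derived from fluorescence difference, third minus first kinetic read.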

[17] = biological target: Endonuclease 4 (Escherichia coli (strain K12)) (UniProt P0A6C1); assay: Counterscreen for APE1 Inhibitors: qHTS Validation Assay for Inhibitors of Endonuclease IV (AID 1708); also: % is scaled to controls: 0 for no effect and ±100 for the full control effect
Procedure, shortened: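 qHTS concentration-response format; LOPAC1280 tested under APE1-screen conditions. 2 nM enzyme, 15 min compound preincubation at RT, then 50 nM TAMRA/BHQ-2 abasic substrate; kinetic fluorescence read, three reads at 60 s intervals.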

[18] = qHTS for differential inhibitors of proliferation of Plasmodium falciparum line 7G8 (AID 1815);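 also: potency is read from the fitted curve at half-maximal effect; parasite growth measured after three days of incubation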

Sequence of Glucocorticoid receptor (Homo sapiens) (P04150 whole entry, looked up, the tested form may be a part): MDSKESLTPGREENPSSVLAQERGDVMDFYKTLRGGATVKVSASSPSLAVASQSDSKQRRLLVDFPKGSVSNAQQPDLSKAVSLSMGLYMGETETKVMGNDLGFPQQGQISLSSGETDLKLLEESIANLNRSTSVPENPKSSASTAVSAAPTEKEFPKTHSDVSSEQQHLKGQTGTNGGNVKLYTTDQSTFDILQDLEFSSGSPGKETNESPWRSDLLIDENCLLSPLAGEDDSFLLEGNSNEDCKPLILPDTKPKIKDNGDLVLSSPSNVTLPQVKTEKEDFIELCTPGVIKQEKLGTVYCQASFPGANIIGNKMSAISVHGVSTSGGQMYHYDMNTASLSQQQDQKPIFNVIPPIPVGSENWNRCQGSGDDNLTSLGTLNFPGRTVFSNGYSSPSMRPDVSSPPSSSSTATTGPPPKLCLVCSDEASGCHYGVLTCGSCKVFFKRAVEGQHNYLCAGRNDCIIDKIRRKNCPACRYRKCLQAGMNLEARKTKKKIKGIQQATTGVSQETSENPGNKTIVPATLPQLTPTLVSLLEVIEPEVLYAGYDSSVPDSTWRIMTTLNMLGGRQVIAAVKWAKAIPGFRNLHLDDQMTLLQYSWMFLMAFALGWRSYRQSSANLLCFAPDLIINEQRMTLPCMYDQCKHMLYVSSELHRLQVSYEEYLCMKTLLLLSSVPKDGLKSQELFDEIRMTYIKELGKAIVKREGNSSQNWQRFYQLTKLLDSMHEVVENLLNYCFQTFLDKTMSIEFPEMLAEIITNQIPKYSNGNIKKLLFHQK
Sequence of Muscarinic acetylcholine receptor M1 (Rattus norvegicus) (P08482 whole entry, looked up): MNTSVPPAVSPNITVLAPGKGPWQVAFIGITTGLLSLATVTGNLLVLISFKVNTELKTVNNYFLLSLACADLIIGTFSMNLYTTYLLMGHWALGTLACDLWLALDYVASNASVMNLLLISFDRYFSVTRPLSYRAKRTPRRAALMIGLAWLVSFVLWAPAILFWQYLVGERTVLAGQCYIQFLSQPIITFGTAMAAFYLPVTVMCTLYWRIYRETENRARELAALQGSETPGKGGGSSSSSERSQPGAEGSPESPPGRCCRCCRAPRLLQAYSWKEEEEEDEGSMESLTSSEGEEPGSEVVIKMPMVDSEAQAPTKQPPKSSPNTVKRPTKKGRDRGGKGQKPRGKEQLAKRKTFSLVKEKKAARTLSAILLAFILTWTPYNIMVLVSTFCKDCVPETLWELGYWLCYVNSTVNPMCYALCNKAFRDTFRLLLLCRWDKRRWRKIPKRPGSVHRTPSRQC
Sequence of DNA repair nuclease/redox regulator APEX1 (Homo sapiens) (P27695 whole entry, looked up): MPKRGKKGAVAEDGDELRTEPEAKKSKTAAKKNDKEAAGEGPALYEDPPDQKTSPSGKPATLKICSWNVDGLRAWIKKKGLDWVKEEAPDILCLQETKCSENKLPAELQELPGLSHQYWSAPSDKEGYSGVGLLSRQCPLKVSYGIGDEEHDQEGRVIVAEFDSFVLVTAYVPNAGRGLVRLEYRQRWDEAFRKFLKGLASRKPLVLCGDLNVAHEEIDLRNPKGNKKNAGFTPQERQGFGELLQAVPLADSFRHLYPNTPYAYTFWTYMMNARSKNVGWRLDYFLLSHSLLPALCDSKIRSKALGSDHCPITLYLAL
Sequence of Cytochrome P450 1A2 (Homo sapiens) (P05177 whole entry, looked up): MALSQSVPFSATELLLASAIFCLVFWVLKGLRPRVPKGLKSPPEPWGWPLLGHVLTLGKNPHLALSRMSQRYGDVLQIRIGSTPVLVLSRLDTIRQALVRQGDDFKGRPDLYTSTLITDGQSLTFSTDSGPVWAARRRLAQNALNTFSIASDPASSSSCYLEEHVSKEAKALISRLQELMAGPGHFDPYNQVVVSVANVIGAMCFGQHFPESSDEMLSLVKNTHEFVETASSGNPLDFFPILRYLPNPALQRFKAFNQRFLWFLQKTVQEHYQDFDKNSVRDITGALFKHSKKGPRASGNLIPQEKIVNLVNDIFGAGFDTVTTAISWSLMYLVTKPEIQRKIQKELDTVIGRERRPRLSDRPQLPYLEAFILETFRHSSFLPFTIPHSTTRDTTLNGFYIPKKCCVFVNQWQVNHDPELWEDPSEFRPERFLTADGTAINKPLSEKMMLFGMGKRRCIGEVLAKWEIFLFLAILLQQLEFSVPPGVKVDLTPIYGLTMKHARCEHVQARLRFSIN
Sequence of Cytochrome P450 3A4 (Homo sapiens) (P08684 whole entry, looked up): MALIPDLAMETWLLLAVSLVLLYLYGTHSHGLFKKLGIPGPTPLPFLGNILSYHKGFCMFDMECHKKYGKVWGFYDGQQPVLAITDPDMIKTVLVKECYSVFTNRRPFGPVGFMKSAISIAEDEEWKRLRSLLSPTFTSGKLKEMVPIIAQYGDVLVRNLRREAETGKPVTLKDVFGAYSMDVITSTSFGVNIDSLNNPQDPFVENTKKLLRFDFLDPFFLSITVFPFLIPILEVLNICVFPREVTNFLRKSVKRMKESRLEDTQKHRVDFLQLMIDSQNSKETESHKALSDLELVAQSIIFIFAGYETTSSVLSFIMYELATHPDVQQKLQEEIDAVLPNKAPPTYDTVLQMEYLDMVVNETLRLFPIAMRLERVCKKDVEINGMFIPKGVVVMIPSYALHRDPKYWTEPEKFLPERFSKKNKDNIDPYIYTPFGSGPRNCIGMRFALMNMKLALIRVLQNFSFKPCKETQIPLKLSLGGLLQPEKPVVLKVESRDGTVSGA
Sequence of Pyruvate kinase (Leishmania mexicana) (Q27686 2-499 E452W): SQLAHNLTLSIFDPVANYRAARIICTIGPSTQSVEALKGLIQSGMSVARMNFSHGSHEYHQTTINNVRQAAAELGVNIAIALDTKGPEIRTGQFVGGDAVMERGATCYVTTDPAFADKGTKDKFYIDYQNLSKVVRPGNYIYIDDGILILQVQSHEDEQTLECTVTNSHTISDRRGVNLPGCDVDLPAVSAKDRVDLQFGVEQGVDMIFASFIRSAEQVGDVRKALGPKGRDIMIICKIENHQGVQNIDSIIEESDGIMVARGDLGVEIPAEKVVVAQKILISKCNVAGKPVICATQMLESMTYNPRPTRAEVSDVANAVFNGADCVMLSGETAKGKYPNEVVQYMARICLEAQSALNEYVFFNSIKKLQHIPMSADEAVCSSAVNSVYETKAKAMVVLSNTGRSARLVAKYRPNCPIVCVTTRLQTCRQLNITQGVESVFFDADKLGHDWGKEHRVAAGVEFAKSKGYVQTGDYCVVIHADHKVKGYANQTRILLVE
Sequence of Alpha-galactosidase A (Homo sapiens) (P06280 whole entry, looked up): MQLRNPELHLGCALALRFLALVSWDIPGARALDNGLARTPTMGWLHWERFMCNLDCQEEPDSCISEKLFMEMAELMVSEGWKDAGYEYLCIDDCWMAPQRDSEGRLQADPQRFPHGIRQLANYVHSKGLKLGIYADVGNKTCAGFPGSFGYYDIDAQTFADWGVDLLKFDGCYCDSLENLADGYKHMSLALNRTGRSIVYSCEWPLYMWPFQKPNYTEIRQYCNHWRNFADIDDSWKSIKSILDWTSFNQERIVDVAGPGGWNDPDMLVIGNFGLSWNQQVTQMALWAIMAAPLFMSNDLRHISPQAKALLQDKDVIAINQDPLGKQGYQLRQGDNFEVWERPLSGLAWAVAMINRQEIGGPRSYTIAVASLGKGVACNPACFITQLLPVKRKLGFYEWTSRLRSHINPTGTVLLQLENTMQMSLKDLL
Sequence of Guanine nucleotide-binding protein G(i) subunit alpha-1 (Homo sapiens) (P63096 whole entry, looked up): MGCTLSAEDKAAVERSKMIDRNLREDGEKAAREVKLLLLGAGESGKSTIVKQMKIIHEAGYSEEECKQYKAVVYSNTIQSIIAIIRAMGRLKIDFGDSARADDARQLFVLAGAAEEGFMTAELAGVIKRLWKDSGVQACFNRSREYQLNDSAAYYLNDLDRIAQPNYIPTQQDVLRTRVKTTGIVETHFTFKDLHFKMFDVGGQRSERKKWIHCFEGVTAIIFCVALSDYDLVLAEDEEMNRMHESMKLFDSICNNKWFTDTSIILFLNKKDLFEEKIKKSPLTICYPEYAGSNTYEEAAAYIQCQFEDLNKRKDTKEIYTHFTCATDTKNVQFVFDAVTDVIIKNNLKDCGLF

S=C(Nc1ccccc1)Nc1nccs1
active: Potency [2] 0.794 µM | Potency [10] 20 µM | Potency [18] 3.55 µM
inactive: activity change, negative = inhibition [1] -16.9% | activity change, negative = inhibition [3] 0.515% | activity, negative = inhibition [4] 11.6% | Potency [5] > 46 µM | Potency [6] > 46 µM | Potency [7] | outcome [8] | Potency [9] | Potency [11] | Potency [12] | outcome [13] | outcome [14] | activity change, negative = inhibition ([15]; at 57.5 µM (top of the series)) -0.0683% | Potency [16] | Potency [17]
-14.9%: max response ([15]; measured here: lipid channel max response)
-12.9%: max response ([15]; measured here: cell count channel max response)
